From the supplement of paper PMC12645437, “Orthogonal IMiD-Degron Pairs Induce Selective Protein Degradation in Cells” (ACS Chemical Biology, 2025)
The full ranking holds about 8,300 sequences; the median of “log2 fold change of degron read counts, EGFP-low vs EGFP+ sorted cells (limma voom), compound-induced degradation” is about -1.1, and the highest 2% start at about 3.2. Shown is part of a subset that was picked to be rich in the highest values.

T1: CRBN, Q96SW2
T1 chain: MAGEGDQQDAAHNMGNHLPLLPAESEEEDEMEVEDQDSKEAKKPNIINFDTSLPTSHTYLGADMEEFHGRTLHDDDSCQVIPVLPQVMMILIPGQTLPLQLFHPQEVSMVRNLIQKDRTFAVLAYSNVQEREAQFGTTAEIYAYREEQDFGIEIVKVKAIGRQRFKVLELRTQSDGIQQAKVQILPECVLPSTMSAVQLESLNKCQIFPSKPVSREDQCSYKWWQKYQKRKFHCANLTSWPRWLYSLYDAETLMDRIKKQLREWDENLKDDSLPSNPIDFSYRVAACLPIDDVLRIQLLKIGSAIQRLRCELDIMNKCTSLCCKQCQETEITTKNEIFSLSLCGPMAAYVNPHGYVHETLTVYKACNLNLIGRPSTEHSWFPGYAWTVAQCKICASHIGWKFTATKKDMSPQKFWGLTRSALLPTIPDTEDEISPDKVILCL


Target: T1, CRBN, Q96SW2
Assay: log2 fold change of degron read counts, EGFP-low vs EGFP+ sorted cells (limma voom), compound-induced degradation; higher = more compound-induced degradation of the degron-EGFP fusion; degrons are variants of IKZF1/3 zinc finger 2; compound dose not given here
Details: Jurkat, 18 h
[1] = compound: compound 19 (5-tert-butyl-thalidomide)
[2] = compound: compound 22 (5-morpholino-thalidomide)
[3] = compound: compound 33 (diphenyl IMiD analogue)
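Note: pooled lentiviral library of zinc finger degron-EGFP fusions in mCherry-positive Jurkat cells, FACS-sorted after compound exposure, with degron abundance counted by next-generation sequencing.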

| Sequence | log2 fold change of degron read counts [1] | log2 fold change of degron read counts [2] | log2 fold change of degron read counts [3] | log2 fold change of degron read counts (compound: thalidomide) |
| --- | --- | --- | --- | --- |
| FECPICGRSFTQKGNLLRHIKL [46F_47E_49P_50I_52G_53R_54S_55F_67L_, Q9UKT9] | -1.57 | -1.84 | 0.414 | 1.14 |
| FFCSVCGHNFTQKGNLLRHIKL [46F_47F_49S_50V_52G_53H_54N_55F_67L_, Q9UKT9] | -2.16 | -2.66 | -2.79 | -2.23 |
| FCCNQCGRRFTQKGNLLRHIKL [46F_47C_49N_50Q_52G_53R_54R_55F_67L_, Q9UKT9] | -2.5 | -2.28 | -2.09 | -1.82 |
| LRCEICGFNCTQKGNLLRHIKL [46L_47R_49E_50I_52G_53F_54N_55C_67L_, Q9UKT9] | -1.42 | -1.56 | -0.0516 | 0.0396 |
| FGCNQCGRIFTQKGNLLRHIKL [46F_47G_49N_50Q_52G_53R_54I_55F_67L_, Q9UKT9] | -1.52 | -1.65 | -1.94 | -1.45 |
| FECNQCGRHFTQKGNLLRHIKL [46F_47E_49N_50Q_52G_53R_54H_55F_67L_, Q9UKT9] | -2.89 | -3.21 | -3.78 | -2.98 |
| FSCNQCGRTFTQKGNLLRHIKL [46F_47S_49N_50Q_52G_53R_54T_55F_67L_, Q9UKT9] | -2.51 | -2.59 | -2.31 | -2.34 |
| FHCEICGRSFTQKGNLLRHIKL [46F_47H_49E_50I_52G_53R_54S_55F_67L_, Q9UKT9] | -1.49 | -1.82 | -0.909 | -2.11 |
| FDCPICGALFTQKGNLLRHIKL [46F_47D_49P_50I_52G_53A_54L_55F_67L_, Q9UKT9] | -0.924 | -0.888 | 1.62 | 0.905 |
| LFCEICGFTCTQKGNLLRHIKL [46L_47F_49E_50I_52G_53F_54T_55C_67L_, Q9UKT9] | 3.64 | 3.67 | 2.59 | 2.56 |
| LHCEICGFTCTQKGNLLRHIKL [46L_47H_49E_50I_52G_53F_54T_55C_67L_, Q9UKT9] | 2.89 | 2.93 | 2.43 | 2.43 |
| LNCEICGFTCTQKGNLLRHIKL [46L_47N_49E_50I_52G_53F_54T_55C_67L_, Q9UKT9] | 1.73 | 0.624 | -0.0341 | 0.396 |
| FQCNQCGHNFTQKGNLLRHIKL [46F_47Q_49N_50Q_52G_53H_54N_55F_67L_, Q9UKT9] | -2.53 | -2.33 | -2.93 | -2.77 |
| FTCEQCGAYFTQKGNLLRHIKL [46F_47T_49E_50Q_52G_53A_54Y_55F_67L_, Q9UKT9] | -2.34 | -1.73 | 0.185 | -0.424 |
| FECEQCGAPFTQKGNLLRHIKL [46F_47E_49E_50Q_52G_53A_54P_55F_67L_, Q9UKT9] | -1.7 | -3.27 | -1.9 | -1.5 |
| FNCPICGAPFTQKGNLLRHIKL [46F_47N_49P_50I_52G_53A_54P_55F_67L_, Q9UKT9] | 3.48 | 3.2 | 1.92 | 2.43 |
| FRCPQCGAPFTQKGNLLRHIKL [46F_47R_49P_50Q_52G_53A_54P_55F_67L_, Q9UKT9] | 0.857 | 2.89 | 2.7 | 2.5 |
| FNCPICGAMFTQKGNLLRHIKL [46F_47N_49P_50I_52G_53A_54M_55F_67L_, Q9UKT9] | 1.73 | 0.564 | 0.719 | 0.478 |
| FFCPICGAPFTQKGNLLRHIKL [46F_47F_49P_50I_52G_53A_54P_55F_67L_, Q9UKT9] | 3.92 | 3.44 | 2.55 | 2.09 |
| FECPICGAPFTQKGNLLRHIKL [46F_47E_49P_50I_52G_53A_54P_55F_67L_, Q9UKT9] | 2.46 | 0.3 | 2.23 | 2.98 |
| FRCPICGADFTQKGNLLRHIKL [46F_47R_49P_50I_52G_53A_54D_55F_67L_, Q9UKT9] | -0.99 | -0.254 | 1.92 | 1.51 |
| FRCPICGAPFTQKGNLLRHIKL [46F_47R_49P_50I_52G_53A_54P_55F_67L_, Q9UKT9] | 3.44 | 3.76 | 3.04 | 3.53 |
| FKCPICGAPFTQKGNLLRHIKL [46F_47K_49P_50I_52G_53A_54P_55F_67L_, Q9UKT9] | 2.55 | 2.24 | -0.00355 | 2.87 |
| FFCPICGAFFTQKGNLLRHIKL [46F_47F_49P_50I_52G_53A_54F_55F_67L_, Q9UKT9] | 2.73 | 2.52 | 1.71 | 0.267 |
| FSCPICGAPFTQKGNLLRHIKL [46F_47S_49P_50I_52G_53A_54P_55F_67L_, Q9UKT9] | 3.29 | 2.92 | 2.02 | 2.62 |
| FNCPICGRPFTQKGNLLRHIKL [46F_47N_49P_50I_52G_53R_54P_55F_67L_, Q9UKT9] | 1.49 | 0.628 | 0.167 | 1.01 |
| FFCPICGAMFTQKGNLLRHIKL [46F_47F_49P_50I_52G_53A_54M_55F_67L_, Q9UKT9] | 2.56 | 2.36 | 1.76 | 0.179 |
| FYCEICGRMFTQKGNLLRHIKL [46F_47Y_49E_50I_52G_53R_54M_55F_67L_, Q9UKT9] | 1.51 | 1.03 | 1.08 | -0.729 |
